Screening results as filed in PubChem.
Rows were chosen to be rich in hits. Some 32% of all compounds tested hit in one or more screens of this group.
CYP2C9 activ = increases human cytochrome P450 2C9 activity. recombinant CYP2C9, luciferin-H conversion, luminescence; active compounds read high; factor 1 = untreated enzyme, 0 = blocked. activation factor at 5 µM. hit rate 1.4% among 96,000;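 active = activation factor of 2 or more for CYP2C9 at a 5 µM dose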
PostGolgi yeast = growth inhibition of a yeast mutant, post-Golgi transport screen; post-Golgi transport phenotypic cell assay; hit rate 0.9% among 98,000; inhibition, % at 10 µM;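 also: yeast cells grown in 1536-well plates; yeast grown about 18 h at 30C before absorbance read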
CYP2C19 activ = increases human CYP2C19 enzyme activity. recombinant CYP2C19, luciferin-H EGE luminescence; active compounds read high; 0 = fully inhibited enzyme, 1 = untreated enzyme. activation factor at 5 µM. 96,000 tested, under 10 active;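 active = activation factor of at least 2 at 5 µM in the primary screen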
Target sequence (P33261 whole entry, looked up): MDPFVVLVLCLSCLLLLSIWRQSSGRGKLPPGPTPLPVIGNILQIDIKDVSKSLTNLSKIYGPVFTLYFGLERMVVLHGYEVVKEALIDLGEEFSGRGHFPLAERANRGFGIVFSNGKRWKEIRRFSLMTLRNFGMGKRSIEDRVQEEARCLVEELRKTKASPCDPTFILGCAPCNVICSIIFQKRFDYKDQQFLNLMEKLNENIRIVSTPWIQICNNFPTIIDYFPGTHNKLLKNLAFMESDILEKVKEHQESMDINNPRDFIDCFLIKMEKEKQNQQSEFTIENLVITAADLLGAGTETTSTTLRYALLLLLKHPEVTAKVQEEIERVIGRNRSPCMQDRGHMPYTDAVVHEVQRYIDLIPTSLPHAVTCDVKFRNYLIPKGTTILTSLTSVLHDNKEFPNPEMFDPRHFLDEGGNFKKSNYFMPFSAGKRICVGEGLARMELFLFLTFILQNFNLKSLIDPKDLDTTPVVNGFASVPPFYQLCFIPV
CYP2C19 inhib = inhibitors of human CYP2C19; inhibition, % at 5 µM; CYP2C19 Supersomes, luciferin-H EGE luminescence, 30 min; hit rate 21% among 96,000; P33261;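 active = CYP2C19 inhibition above a set limit at 5 µM in the primary screen, cut at about 50% in these data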
CYP2C9 inh = blocks human cytochrome P450 2C9; P11712; CYP2C9 Supersomes, luciferin-H conversion, luminescence; inhibition, % at 5 µM; hit rate 20% among 96,000; AID 777;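 active = blocking of liver enzyme CYP2C9 beyond about 50% at 5 µM, limit read from the data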
PostGolgi ctrl = inhibits growth of the yeast control strain; efflux-deficient yeast background strain, growth absorbance A615, 16 h; hit rate 5% among 98,000; AID 738; inhibition, % at 10 µM
Large screens that a line does not name were inactive. Rule as the data show it, unless noted: active = inhibition above about 30%; inactive = the rest.

Cc1ccc(NC(=O)Cc2nnc(SCC(=O)c3ccc(Br)cc3)n2C)cc1	none
CC(C)(C)n1nnnc1C(c1ccncc1)N1CCN(c2ccc(O)cc2)CC1 (stereo not drawn)	CYP2C9 inh 76
Cc1nn(-c2ccccc2)c(C)c1C(=O)OCC(=O)Nc1ccc2c(c1)OCO2	CYP2C19 inhib 95, CYP2C9 inh 89
CCOC(=O)c1sc2nc(CC(=O)OC)nc(N3CCN(c4ccc(OC)cc4)CC3)c2c1C	CYP2C19 inhib 88.7, CYP2C9 inh 95.6
CCOc1ccccc1NC(=O)C1CC2CCCC(C1)C2=O (stereo not drawn)	none
O=C(OCc1nc2ccccc2s1)c1ccc(Br)s1	none
Cc1cc(=O)n2nc(N3CCC(C(=O)NC4CCCc5ccccc54)CC3)sc2n1 (stereo not drawn)	none
O=C(Nc1ccccc1C(F)(F)F)N1CCN(c2ccc3nncn3n2)CC1	CYP2C9 inh 72
COc1ccc(OC)c(C(=O)c2oc3ccccc3c2NC(C)=O)c1	CYP2C19 inhib 98.1
O=C(CN1C(=O)COc2ccccc21)N(Cc1ccc2c(c1)OCO2)CC1CCCO1 (stereo not drawn)	none
CCOc1ccccc1NC(=O)CN(c1ccc(C)cc1)S(=O)(=O)c1c(C)noc1C	CYP2C19 inhib 99, CYP2C9 inh 96, PostGolgi ctrl 39
Cc1ccc(S(=O)(=O)N2CCC(C(=O)O)CC2)cc1C(=O)O	none
CC1(C)N=C(N)NC(Nc2ccccc2)=N1	none (no result: CYP2C9 activ, CYP2C19 activ, CYP2C19 inhib, CYP2C9 inh)
CCOC(=O)c1sc(N)nc1C(C)(C)C	CYP2C19 inhib 58.4
O=C(Cc1cccc2ccccc12)NNC(=O)Nc1cccc(Cl)c1	CYP2C9 activ 2.2, CYP2C19 inhib 55.6
Cc1c(-c2cccs2)[n+](=O)c2c(n1[O-])CCCCC2	CYP2C19 inhib 59.3
Cn1c(=O)c2c(ncn2CC(=O)Nc2ccccc2Sc2ccccc2)n(C)c1=O	none
Cc1cccc(Nc2ncc3c(n2)CC(c2ccco2)CC3=O)c1 (stereo not drawn)	none
CC1Cc2nc(SCC(=O)Nc3ccc4c(c3)OCO4)n(Cc3ccccc3)c(=O)c2S1 (stereo not drawn)	CYP2C19 inhib 84, CYP2C9 inh 75
O=C(Cn1c(CSc2ccccc2)nc2ccccc21)Nc1ccccc1	CYP2C19 inhib 51, CYP2C9 inh 74
CC(C)NC(=O)Cn1cc(C#N)c2cc(Br)ccc21	CYP2C19 inhib 73
Cc1ccc(C(=O)Nc2ncnc3sc4c(c23)CCCCC4)cc1	none
COc1ccc(N/N=C(/C#N)S(=O)(=O)c2nsc(C)c2C#N)cc1	CYP2C9 inh 81.7
CCOC(=O)c1c(C)n(C)c2ccc(OC)c(NC(=O)CN3CCN(C4CCCCC4)CC3)c12	none
COc1cc(S(=O)(=O)N(C)C)ccc1F	none (no result: CYP2C9 activ, CYP2C19 activ, CYP2C19 inhib, CYP2C9 inh)
CCOC(=O)c1c(-c2ccncc2)csc1N	CYP2C9 inh 66
CN1CCN(C(=O)c2cc(Cl)ccc2Cl)CC1	PostGolgi ctrl 31.3
O=C1C2CCCN2C(c2ccccc2)N1c1ccc(Cl)cc1 (stereo not drawn)	none (no result: CYP2C9 activ, CYP2C19 activ, CYP2C19 inhib, CYP2C9 inh)
COc1ccc2c(c1)c1ncn(CCN3CCCCC3)c(=O)c1n2C	CYP2C9 inh 56.2
O=C1C(Cl)=C(N2CCN(Cc3ccccc3)CC2)C(=O)N1c1ccccc1	none
Cc1ccc(S(=O)(=O)NC(C)CCc2ccccc2)cc1 (stereo not drawn)	none
COc1cc(C)c(Cl)cc1S(=O)(=O)NCc1ccco1	CYP2C9 activ 2, CYP2C19 inhib 97.6
CCc1c(C)sc(NC(=O)C2CC2c2ccccc2)c1C(N)=O (stereo not drawn)	none
O=C1CC(c2ccc(S(=O)(=O)N3CCN(c4ccccc4)CC3)cc2)CN1 (stereo not drawn)	none
O=c1cc(N2CCOCC2)[nH]c(=O)n1-c1ccc(Br)cc1	none
CCOC(=O)c1cn2nc(-c3ccc(OCC)cc3)cc2nc1C1CCN(C(=O)OC(C)(C)C)CC1	none
COC(=O)CN(C#N)c1nc(OC)nc(N(C)C)n1	none
COCCNc1nc(SCC(=O)N2CCN(c3ccccc3OC)CC2)nc2ccccc12	none
CCOc1ccc(CCNC(=O)COC(=O)c2ccco2)cc1OCC	CYP2C19 inhib 52, CYP2C9 inh 69
CCCOc1ccc(N2CC(C(=O)Nc3ccccc3C(=O)NCc3ccco3)CC2=O)cc1 (stereo not drawn)	CYP2C9 inh 62
CCOc1cc(C)c(Cl)cc1S(=O)(=O)NCc1ccco1	CYP2C9 activ 2
Cc1ccc(SC(C)C(=O)NCC(C)C)cc1 (stereo not drawn)	none
COc1ccc(C(c2sc3nc(C)nn3c2O)N2CCc3ccccc3C2)cc1 (stereo not drawn)	none
CSc1nc(N(C)NC(=O)c2ccc(Cl)cc2)c2ccccc2n1	none
CCC(=NCc1ccco1)c1c(C(F)(F)F)[nH]n(-c2nc3ccccc3s2)c1=O	CYP2C19 inhib 64, CYP2C9 inh 70
CCn1c(COc2ccccc2)nnc1SCC(=O)CC(=O)Nc1ccccc1OC	CYP2C9 activ 2.1
CN(C)c1ccc(NC(=O)CCCc2ccccc2)cc1	CYP2C19 inhib 100.0
CCOC(=O)C1CCCN(C(=O)c2cc3ncc(Br)cn3n2)C1 (stereo not drawn)	none
OC12CCCCC1C(c1ccc3c(c1)OCO3)N(Cc1ccccc1F)CC2 (stereo not drawn)	CYP2C19 inhib 98, CYP2C9 inh 95
CCC(Sc1nc2cc3c(cc2c(=O)n1Cc1ccco1)OCO3)C(=O)Nc1ccccc1OC (stereo not drawn)	none
NC(=O)CSc1nnc(Cn2c(=O)sc3ccccc32)n1-c1cccc(Cl)c1	none
O=C(COn1nnc2ccccc21)NCC1CCCCC1	CYP2C19 inhib 55.2
NC(=O)CSc1nnc(Cc2csc(Nc3ccccc3)n2)n1Cc1ccccc1	CYP2C19 inhib 66
CCOC(=O)c1c(CSC(=N)N)n(-c2ccc(C)cc2)c2cc(Br)c(OC(C)=O)cc12	CYP2C9 inh 65.2
CCCOc1ccc2oc(=O)c3c(c2c1)CCCN3C(=O)CN(C)Cc1ccccc1	CYP2C19 inhib 55, CYP2C9 inh 86
Cc1ccccc1OCCn1nc(C(=O)O)c2ccccc2c1=O	CYP2C19 inhib 53.6
CCOC(=O)c1c(C)nc2sc(C(N)=O)c(N)c2c1-c1ccc(OC)cc1	none
Cc1cccc(-n2c(O)c(C=Nc3c(C)n(C)n(-c4ccccc4)c3=O)c3ccccc3c2=O)n1	none
COc1ccccc1CNS(=O)(=O)c1ccc2c(c1)oc(=O)n2C	CYP2C9 activ 2.9, CYP2C19 inhib 98
CN(CC(=O)NCc1cccnc1)S(=O)(=O)c1ccc2c(c1)c(=O)n(C)c(=O)n2C	none
Cc1ccc(NC(=O)c2ccc(-c3nn(C)c(=O)c4ccccc34)cc2)cc1	CYP2C9 inh 57.1
Cc1ccc2c(c1)[C@H]1OCC[C@H]1[C@@H](c1ccncc1)N2	CYP2C19 inhib 100, CYP2C9 inh 84
C=CCNC(=O)NC(=O)COC(=O)c1cccnc1SC	none
Cc1cc(C)n2nc(SCc3cc(=O)oc4ccc5ccccc5c34)nc2n1	none
COc1cc(NC(=O)CCC(=O)O)nc(OC)n1	none
CSc1ccc(C(=S)N2CCN(Cc3ccccc3)CC2)cc1	CYP2C19 inhib 52.4
CN(C)c1ccc(NC(=O)Cn2ncn3c(cc4ccccc43)c2=O)cc1	none
O=C(CSc1nc(-c2ccccc2Cl)ns1)NCc1ccco1	CYP2C9 inh 62.6
Cc1cc(C)cc(NS(=O)(=O)c2ccc(NC(=S)NC(=O)c3ccc(Br)o3)cc2)c1	CYP2C9 inh 74.0
Cc1ccc(C2CN(c3ccccc3)CC2C(=O)c2ccc(F)cc2)cc1 (stereo not drawn)	none
CCCCC(=O)Nc1cc(NC(=O)CCCC)cc(C(=O)O)c1	none
Cc1ccc(C)n1CCN1CCN(CC(=O)Nc2cc(C(F)(F)F)ccc2Cl)CC1	none
